17 molecules from ChEMBL document CHEMBL2218924, “A broad activity screen in support of a chemogenomic map for kinase signalling research and drug discovery” (Biochem J, 2013) can be followed below.

Assay [1] concerns the target Mitogen-activated protein kinase kinase kinase 9 (Homo sapiens) (UniProt P80192). To be noted: at 1 µM.
Assay [2] shares this target. To be noted: at 10 µM.
In assay [3] the target is Serine/threonine-protein kinase MRCK alpha (Homo sapiens) (UniProt Q5VT25). Conditions: at 1 µM.
Chain of Serine/threonine-protein kinase MRCK alpha (Homo sapiens) (Q5VT25 whole entry): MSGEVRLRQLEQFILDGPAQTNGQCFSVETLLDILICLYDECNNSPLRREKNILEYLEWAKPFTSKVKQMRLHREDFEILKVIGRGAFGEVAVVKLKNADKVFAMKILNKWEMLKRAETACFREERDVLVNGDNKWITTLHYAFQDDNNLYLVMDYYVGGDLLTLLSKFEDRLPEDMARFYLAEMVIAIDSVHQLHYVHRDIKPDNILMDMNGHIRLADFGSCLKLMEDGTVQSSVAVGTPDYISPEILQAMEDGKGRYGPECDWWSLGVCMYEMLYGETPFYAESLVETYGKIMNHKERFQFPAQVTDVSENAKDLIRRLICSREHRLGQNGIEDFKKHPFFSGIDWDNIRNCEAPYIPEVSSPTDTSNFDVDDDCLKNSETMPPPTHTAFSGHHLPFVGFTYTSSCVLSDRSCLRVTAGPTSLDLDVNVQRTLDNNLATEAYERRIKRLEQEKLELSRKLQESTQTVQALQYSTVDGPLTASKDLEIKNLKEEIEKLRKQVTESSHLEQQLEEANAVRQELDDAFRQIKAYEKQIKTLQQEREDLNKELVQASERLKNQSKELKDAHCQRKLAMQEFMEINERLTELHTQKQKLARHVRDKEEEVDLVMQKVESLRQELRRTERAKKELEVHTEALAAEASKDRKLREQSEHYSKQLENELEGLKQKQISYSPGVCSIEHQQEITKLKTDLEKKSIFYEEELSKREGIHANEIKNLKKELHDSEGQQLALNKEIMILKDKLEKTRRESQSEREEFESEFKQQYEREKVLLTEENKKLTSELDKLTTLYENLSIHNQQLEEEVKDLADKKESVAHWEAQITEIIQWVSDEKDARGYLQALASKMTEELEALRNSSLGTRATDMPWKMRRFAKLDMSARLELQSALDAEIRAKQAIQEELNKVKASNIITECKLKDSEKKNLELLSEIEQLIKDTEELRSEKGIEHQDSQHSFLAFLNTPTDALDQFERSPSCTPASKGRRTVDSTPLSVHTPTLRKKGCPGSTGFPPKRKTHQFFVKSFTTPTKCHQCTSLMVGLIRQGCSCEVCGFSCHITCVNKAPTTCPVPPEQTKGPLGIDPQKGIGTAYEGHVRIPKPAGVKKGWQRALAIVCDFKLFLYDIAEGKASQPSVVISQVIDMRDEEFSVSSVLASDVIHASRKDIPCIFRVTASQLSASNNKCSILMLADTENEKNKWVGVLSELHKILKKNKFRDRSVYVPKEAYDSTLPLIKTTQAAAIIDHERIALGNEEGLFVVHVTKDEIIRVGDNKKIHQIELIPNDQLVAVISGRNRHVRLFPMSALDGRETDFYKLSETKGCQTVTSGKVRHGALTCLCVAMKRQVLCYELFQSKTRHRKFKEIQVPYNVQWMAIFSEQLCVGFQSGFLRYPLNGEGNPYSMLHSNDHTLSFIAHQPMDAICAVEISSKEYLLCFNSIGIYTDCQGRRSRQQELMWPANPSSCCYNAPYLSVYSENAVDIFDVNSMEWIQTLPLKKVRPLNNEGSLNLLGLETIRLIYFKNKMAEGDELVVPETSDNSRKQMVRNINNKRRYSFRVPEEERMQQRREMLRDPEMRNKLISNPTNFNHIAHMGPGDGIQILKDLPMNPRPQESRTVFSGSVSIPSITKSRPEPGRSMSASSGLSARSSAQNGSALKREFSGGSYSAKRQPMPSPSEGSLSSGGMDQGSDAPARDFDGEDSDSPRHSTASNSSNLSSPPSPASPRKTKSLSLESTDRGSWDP
For assay [4], the target named is Serine/threonine-protein kinase MRCK beta (Homo sapiens) (UniProt Q9Y5S2). Conditions: at 1 µM.
Assay [5] concerns the target Ribosomal protein S6 kinase alpha-5 (Homo sapiens) (UniProt O75582). Conditions: at 1 µM.
The target is the same in assay [6]. Conditions: at 10 µM.
Assay [7] concerns the target Myosin light chain kinase, smooth muscle (Homo sapiens) (UniProt Q15746). Conditions: at 10 µM.
In assay [8] the target is Serine/threonine-protein kinase MRCK beta (Homo sapiens) (UniProt Q9Y5S2). Conditions: at 10 µM.
Assay [9] addresses Serine/threonine-protein kinase MRCK alpha (Homo sapiens) (UniProt Q5VT25). To be noted: at 10 µM.
The target of assay [10] is Myosin light chain kinase, smooth muscle (Homo sapiens) (UniProt Q15746). To be noted: at 1 µM.
Chain of Myosin light chain kinase, smooth muscle (Homo sapiens) (Q15746 whole entry): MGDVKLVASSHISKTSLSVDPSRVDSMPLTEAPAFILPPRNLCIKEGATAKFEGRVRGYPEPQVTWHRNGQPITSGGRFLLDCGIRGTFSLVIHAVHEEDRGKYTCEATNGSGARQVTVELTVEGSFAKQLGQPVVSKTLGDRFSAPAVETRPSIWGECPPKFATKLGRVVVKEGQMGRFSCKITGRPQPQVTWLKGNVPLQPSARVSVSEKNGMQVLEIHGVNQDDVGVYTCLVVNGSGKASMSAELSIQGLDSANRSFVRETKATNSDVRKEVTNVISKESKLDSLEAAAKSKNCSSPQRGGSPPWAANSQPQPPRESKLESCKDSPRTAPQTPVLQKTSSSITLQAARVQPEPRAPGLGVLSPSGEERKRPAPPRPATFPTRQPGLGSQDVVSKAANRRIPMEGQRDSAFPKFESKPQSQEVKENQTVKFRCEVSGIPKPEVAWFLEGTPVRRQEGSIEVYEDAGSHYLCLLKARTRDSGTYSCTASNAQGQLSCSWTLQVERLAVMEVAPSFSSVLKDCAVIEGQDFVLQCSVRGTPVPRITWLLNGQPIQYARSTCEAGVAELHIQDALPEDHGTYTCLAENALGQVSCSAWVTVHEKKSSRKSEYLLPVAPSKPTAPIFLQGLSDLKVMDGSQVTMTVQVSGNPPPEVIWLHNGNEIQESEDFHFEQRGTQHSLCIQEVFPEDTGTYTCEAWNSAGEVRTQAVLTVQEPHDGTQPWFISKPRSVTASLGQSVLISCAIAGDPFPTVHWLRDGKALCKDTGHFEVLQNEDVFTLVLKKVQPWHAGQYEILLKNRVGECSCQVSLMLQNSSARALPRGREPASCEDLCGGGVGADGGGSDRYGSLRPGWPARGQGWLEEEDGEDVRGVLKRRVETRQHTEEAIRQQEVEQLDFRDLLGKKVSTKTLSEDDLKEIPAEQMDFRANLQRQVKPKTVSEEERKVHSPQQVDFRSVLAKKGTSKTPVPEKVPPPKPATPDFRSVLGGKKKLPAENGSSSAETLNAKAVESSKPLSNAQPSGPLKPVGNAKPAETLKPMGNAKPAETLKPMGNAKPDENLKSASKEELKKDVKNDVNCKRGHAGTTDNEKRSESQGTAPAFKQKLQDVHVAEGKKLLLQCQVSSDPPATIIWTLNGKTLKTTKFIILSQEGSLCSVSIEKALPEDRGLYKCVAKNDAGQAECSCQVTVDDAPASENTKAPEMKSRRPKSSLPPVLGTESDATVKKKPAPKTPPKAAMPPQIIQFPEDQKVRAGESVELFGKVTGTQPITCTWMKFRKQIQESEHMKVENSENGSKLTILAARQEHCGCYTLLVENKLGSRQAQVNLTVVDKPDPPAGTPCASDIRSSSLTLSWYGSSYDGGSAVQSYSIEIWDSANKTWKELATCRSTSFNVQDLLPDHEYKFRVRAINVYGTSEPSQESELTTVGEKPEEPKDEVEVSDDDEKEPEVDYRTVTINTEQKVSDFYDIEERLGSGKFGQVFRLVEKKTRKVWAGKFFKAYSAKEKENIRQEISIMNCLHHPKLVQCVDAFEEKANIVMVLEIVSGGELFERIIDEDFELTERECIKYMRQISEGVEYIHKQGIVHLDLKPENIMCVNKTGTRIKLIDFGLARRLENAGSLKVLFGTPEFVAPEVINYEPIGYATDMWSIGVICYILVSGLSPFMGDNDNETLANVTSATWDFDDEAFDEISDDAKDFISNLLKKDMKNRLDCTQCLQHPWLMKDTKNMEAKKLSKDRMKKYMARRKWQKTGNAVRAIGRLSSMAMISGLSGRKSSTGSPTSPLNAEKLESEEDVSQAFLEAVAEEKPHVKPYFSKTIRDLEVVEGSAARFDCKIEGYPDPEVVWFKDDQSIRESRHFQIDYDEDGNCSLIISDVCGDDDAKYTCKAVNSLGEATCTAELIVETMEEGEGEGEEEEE

Chain of Mitogen-activated protein kinase kinase kinase 9 (Homo sapiens) (P80192 whole entry, looked up): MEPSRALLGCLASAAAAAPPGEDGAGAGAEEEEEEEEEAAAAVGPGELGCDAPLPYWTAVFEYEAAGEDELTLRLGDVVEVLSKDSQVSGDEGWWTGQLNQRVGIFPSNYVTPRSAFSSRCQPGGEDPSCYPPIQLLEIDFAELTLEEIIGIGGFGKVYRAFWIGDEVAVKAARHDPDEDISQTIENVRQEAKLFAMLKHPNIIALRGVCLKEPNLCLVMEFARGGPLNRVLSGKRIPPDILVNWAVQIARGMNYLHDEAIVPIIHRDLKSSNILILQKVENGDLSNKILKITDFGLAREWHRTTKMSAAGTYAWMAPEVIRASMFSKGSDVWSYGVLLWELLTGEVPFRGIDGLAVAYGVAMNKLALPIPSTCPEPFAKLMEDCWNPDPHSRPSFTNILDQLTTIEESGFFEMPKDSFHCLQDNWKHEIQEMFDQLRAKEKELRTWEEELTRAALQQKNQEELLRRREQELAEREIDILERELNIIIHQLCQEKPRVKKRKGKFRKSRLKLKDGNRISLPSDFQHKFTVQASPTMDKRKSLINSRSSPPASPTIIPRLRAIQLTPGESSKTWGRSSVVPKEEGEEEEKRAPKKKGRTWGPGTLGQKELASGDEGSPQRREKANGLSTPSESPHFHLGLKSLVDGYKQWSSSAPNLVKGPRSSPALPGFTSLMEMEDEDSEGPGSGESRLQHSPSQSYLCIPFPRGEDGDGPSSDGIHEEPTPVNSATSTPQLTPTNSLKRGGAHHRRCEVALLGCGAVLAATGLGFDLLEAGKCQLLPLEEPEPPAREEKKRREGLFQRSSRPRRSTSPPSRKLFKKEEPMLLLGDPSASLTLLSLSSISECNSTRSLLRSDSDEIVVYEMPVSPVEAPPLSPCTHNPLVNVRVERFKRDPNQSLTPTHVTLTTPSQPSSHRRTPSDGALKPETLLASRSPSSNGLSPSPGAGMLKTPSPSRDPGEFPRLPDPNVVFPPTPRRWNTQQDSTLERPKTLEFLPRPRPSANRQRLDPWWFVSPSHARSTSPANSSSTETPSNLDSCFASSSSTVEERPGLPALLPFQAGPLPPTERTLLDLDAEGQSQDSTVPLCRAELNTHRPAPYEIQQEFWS

`CC(C)(C)c1cc(C=C(C#N)C#N)cc(Br)c1O`: the residual activity in assay [1] amounted to 104%; in assay [2] it was 97%; in assay [3], 108%; in assay [4], 115%; in [5], 122%; in assay [6], 97%.

`CC(C)[C@H](CO)Nc1nc(Nc2cccc(Cl)c2)c2ncn(C(C)C)c2n1`: the residual activity in assay [7] was found to be 46%; in assay [1] it was 10%; in assay [2], 1%; in [4], 98%; in [8] it was 88%.

`CCc1nc(-c2ccc(OC)cc2)[nH]c1-c1ccncc1`: the residual activity in [3] is 115%; in assay [9], 114%; in assay [5], 108%; in [6] it was 112%.

Regarding `C[S+]([O-])c1ccc(-c2nc(-c3ccc(F)cc3)c(-c3ccncc3)[nH]2)cc1` (stereo not given), the residual activity was determined as 118% in assay [10]; 89% in assay [7]; 101% in [1]; 106% in assay [3]; 119% in [9]; 113% in assay [4]. For the same molecule, the residual activity in assay [8] amounted to 110%; in assay [5], 97%; in [6] it was 98%.

For `COC(=O)[C@@]1(O)C[C@H]2O[C@]1(C)n1c3ccccc3c3c4c(c5c6ccccc6n2c5c31)C(=O)NC4`, the residual activity was 1% in assay [10]; 2% in [7]; 1% in assay [1]; 0% in [2]; 71% in assay [3]; 23% in assay [9]. Further, the residual activity came out at 33% in assay [4], 5% in assay [8], 5% in assay [5] and 0% in [6].

On to `CN[C@@H]1C[C@H]2O[C@@](C)([C@@H]1OC)n1c3ccccc3c3c4c(c5c6ccccc6n2c5c31)C(=O)NC4`, for which the residual activity in assay [10] worked out at 0%; in [7] it was 1%; in [1], 0%; in [2], 1%.

As to `COc1ccc2c(c1)/C(=C/c1cnc[nH]1)C(=O)N2`, the residual activity in [1] was found to be 25%; in assay [2] it was 4%; in assay [3] it was 129%; in assay [9], 100%.

With `COc1ccc2c(c[n+](C)c3c4cc5c(cc4ccc23)OCO5)c1OC`, the residual activity in assay [10] was determined as 78%; in assay [2], 81%; in [3] it was 85%; in [9] it was 84%; in [4], 90%; in [8], 81%.

Turning to `O=C1NC(=O)c2c1c1c3ccccc3n3c1c1c2c2ccccc2n1C1CCC3O1`, the residual activity in assay [10] is 90%; in assay [7], 65%; in [1] it was 1%; in assay [2], 2%; in assay [5], 41%; in assay [6] it was 33%.

Turning to `O=[N+]([O-])/C=C/c1ccc2c(c1)OCO2`, the residual activity turned out to be 89% in assay [10]; 82% in assay [7]; 100% in [1]; 111% in [2]; 106% in assay [3]; 100% in [9]. Besides, the residual activity in assay [4] came out at 83%; in assay [8], 89%; in assay [5], 125%; in assay [6], 110%.

Consider `COc1cc(OC)c(/C=C2\C(=O)Nc3ccccc32)c(OC)c1`, for which the residual activity was found to be 88% in [10]; 77% in assay [7]; 92% in [1]; 65% in assay [2]; 83% in assay [4]; 84% in [8].

In the case of `c1cc(-c2cnn3cc(-c4ccc(OCCN5CCCCC5)cc4)cnc23)ccn1`, the residual activity in assay [7] stood at 71%; in [1] it was 78%; in [2] it was 17%; in assay [3], 121%; in [9] it was 118%; in assay [4], 106%. Besides, the residual activity in assay [5] was 121%; in assay [6] it was 60%.

Take `O=C1c2ccccc2-c2nc3nnnn3nc21`: the residual activity turned out to be 79% in assay [10]; 104% in [7]; 103% in assay [1]; 102% in [2]; 107% in assay [3]; 100% in assay [9]. The residual activity in assay [4] came to 116%; in assay [5] it was 145%.

Regarding `O=C1Nc2ccc3ncsc3c2/C1=C/c1c[nH]cn1`, the residual activity in assay [10] was determined as 25%; in assay [7], 11%; in assay [1], 9%; in assay [2], 2%; in assay [3], 104%; in assay [9], 90%. Moreover, the residual activity in [4] worked out at 75%; in assay [8], 49%; in [5] it was 43%; in assay [6], 7%.

Take `CCn1cnc2c(Nc3cccc(Cl)c3)nc(N[C@@H]3CCCC[C@@H]3N)nc21`: the residual activity in assay [10] came out at 94%; in assay [7], 46%; in assay [1], 16%; in assay [2], 2%; in assay [4] it was 94%; in assay [8], 78%.

`O=c1[nH]c2ccccc2n1C1CCN(Cc2ccc(-c3nc4cc5[nH]cnc5cc4nc3-c3ccccc3)cc2)CC1`: the residual activity amounted to 76% in [10]; 4% in [7]; 98% in assay [1]; 100% in assay [2]; 122% in assay [3]; 128% in [9]. In addition, the residual activity came to 96% in [4], 82% in assay [8], 132% in [5] and 106% in assay [6].

With `COc1cc2ncnc(Nc3ccc(OCc4ccccc4)cc3)c2cc1OC`, the residual activity in assay [10] turned out to be 84%; in assay [7] it was 90%; in [1] it was 81%; in [2], 56%; in assay [3] it was 121%; in assay [9], 117%. Besides, the residual activity in assay [4] and in [8] was 95% each time.
